± gives the standard deviation of the averaged measurements.
Columns and labels:
Details in all cases: concentration: 10 µM; 24 h
HCC1569 [1] = test: cell number relative to DMSO (% of DMSO); higher = more cells (less growth inhibition / toxicity)
How it was run: (§1)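 Treatment: HCC1569 and TDF cells, 800 per well in 384-well plates with RPMI and 10% FBS, were given compounds at 10 µM for 24 h at 37 °C, in triplicate. Readout: after 3.7% formaldehyde fixation, cells were stained with a rabbit anti-H1.0 antibody, an AlexaFluor 647 secondary and DAPI. Reported values are H1.0 nuclear intensity or cell number as percent of the plate control, taken as the median of replicates, with positional smoothing for HCC1569.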

TDF [2] = test: as above
How it was run: as §1

TDF [3] = test: H1.0 immunofluorescence intensity relative to DMSO (% of DMSO); higher = stronger H1.0 induction, active = 120 or more
How it was run: as §1

HCC1569 [4] = test: H1.0 immunofluorescence intensity relative to DMSO (% of DMSO); higher = stronger H1.0 induction, active = 140 or more
How it was run: as §1
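For H1.0 immunofluorescence intensity relative to DMSO in this document: TDF is a line of transformed human dermal fibroblasts of mesenchymal origin.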
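For cell number relative to DMSO in this document: TDF denotes transformed human dermal fibroblasts of mesenchymal origin.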

## CCCCC1C(=O)N(c2ccccc2)N(c2ccccc2)C1=O [Phenylbutazone]
HCC1569 [1]
  cell number: 101 ± 1.3
TDF [2]
  cell number: 106 ± 10
TDF [3]
  H1.0 immunofluorescence intensity: 93.7 (inactive)
HCC1569 [4]
  H1.0 immunofluorescence intensity: 97.5 (inactive)

## NC(=O)c1nnn(Cc2cc(Cl)c(C(=O)c3ccc(Cl)cc3)c(Cl)c2)c1N
HCC1569 [1]
  cell number: 75
TDF [2]
  cell number: 73.8
TDF [3]
  H1.0 immunofluorescence intensity: 95.5 (inactive)
HCC1569 [4]
  H1.0 immunofluorescence intensity: 151 (active)

## O=C1NCCN1CCN1CCC(c2cn(-c3ccc(F)cc3)c3ccc(Cl)cc23)CC1
HCC1569 [1]
  cell number: 66.8
TDF [2]
  cell number: 39.3
TDF [3]
  H1.0 immunofluorescence intensity: 213 (active)
HCC1569 [4]
  H1.0 immunofluorescence intensity: 139 (inactive)

## N#CC(=Cc1ccc(O)c(O)c1)C(=O)NCCc1ccccc1 [Tyrphostin AG 698]
HCC1569 [1]
  cell number: 84.3
TDF [2]
  cell number: 91
TDF [3]
  H1.0 immunofluorescence intensity: 87.8 (inactive)
HCC1569 [4]
  H1.0 immunofluorescence intensity: 119 (inactive)

## O=c1oc2ccccc2c(O)c1Cc1c(O)c2ccccc2oc1=O [Dicoumarol]
HCC1569 [1]
  cell number: 99.6
TDF [2]
  cell number: 94.5
TDF [3]
  H1.0 immunofluorescence intensity: 99 (inactive)
HCC1569 [4]
  H1.0 immunofluorescence intensity: 98.4 (inactive)

## C#CCN(C)Cc1ccccc1.Cl [Pargyline hydrochloride]
HCC1569 [1]
  cell number: 114
TDF [2]
  cell number: 105
TDF [3]
  H1.0 immunofluorescence intensity: 91.7 (inactive)
HCC1569 [4]
  H1.0 immunofluorescence intensity: 101 (inactive)

## CC1(NC2=NS(=O)(=O)c3sc(Cl)cc3N2)CC1
HCC1569 [1]
  cell number: 101
TDF [2]
  cell number: 90.6
TDF [3]
  H1.0 immunofluorescence intensity: 96.1 (inactive)
HCC1569 [4]
  H1.0 immunofluorescence intensity: 94.7 (inactive)

## CC(C)(C)NCC(O)COc1nsnc1N1CCOCC1.O=C(O)C=CC(=O)O [(S)-Timolol maleate]
HCC1569 [1]
  cell number: 106
TDF [2]
  cell number: 105
TDF [3]
  H1.0 immunofluorescence intensity: 87.4 (inactive)
HCC1569 [4]
  H1.0 immunofluorescence intensity: 97.9 (inactive)

## NC(=O)OCC(COC(N)=O)c1ccccc1 [Felbamate]
HCC1569 [1]
  cell number: 111 ± 15
TDF [2]
  cell number: 109 ± 1.2
TDF [3]
  H1.0 immunofluorescence intensity: 97 (inactive)
HCC1569 [4]
  H1.0 immunofluorescence intensity: 93.1 (inactive)

## Br.C=CCN1CCc2c(cc(O)c(O)c2Br)C(c2ccccc2)C1 (stereo not drawn) [R(+)-6-Bromo-APB hydrobromide]
HCC1569 [1]
  cell number: 89.1
TDF [2]
  cell number: 87.2
TDF [3]
  H1.0 immunofluorescence intensity: 89.7 (inactive)
HCC1569 [4]
  H1.0 immunofluorescence intensity: 99.2 (inactive)

## Cn1nc2c3c(cccc31)C(=O)c1ccccc1-2 [JNK Inhibitor,                    Negative Control]
HCC1569 [1]
  cell number: 102
TDF [2]
  cell number: 95.3
TDF [3]
  H1.0 immunofluorescence intensity: 90.4 (inactive)
HCC1569 [4]
  H1.0 immunofluorescence intensity: 136 (inactive)

## CC1CCC(C(C)(C)O)CC2=C1CCC2C (single isomer, unassigned; (-)) [(-)-Guaiol]
HCC1569 [1]
  cell number: 99.2
TDF [2]
  cell number: 102
TDF [3]
  H1.0 immunofluorescence intensity: 102 (inactive)
HCC1569 [4]
  H1.0 immunofluorescence intensity: 106 (inactive)

## Nc1ncnc2c1C(=O)N(c1ccc(C3CCC(CC(=O)O)CC3)cc1)CCO2 (centres undefined)
HCC1569 [1]
  cell number: 103
TDF [2]
  cell number: 95.7
TDF [3]
  H1.0 immunofluorescence intensity: 99.8 (inactive)
HCC1569 [4]
  H1.0 immunofluorescence intensity: 98.5 (inactive)

## COc1ccc(/C=C2\COc3ccc(C)cc3C2=O)cc1O
HCC1569 [1]
  cell number: 58.1
TDF [2]
  cell number: 28
TDF [3]
  H1.0 immunofluorescence intensity: 126 (active)
HCC1569 [4]
  H1.0 immunofluorescence intensity: 134 (inactive)

## O=P(O)(O)C(O)(Cn1ccnc1)P(=O)(O)O [Zoledronic acid]
HCC1569 [1]
  cell number: 99
TDF [2]
  cell number: 89
TDF [3]
  H1.0 immunofluorescence intensity: 94 (inactive)
HCC1569 [4]
  H1.0 immunofluorescence intensity: 100 (inactive)

## Cn1c(=O)c2c(nc(C=Cc3cccc(Cl)c3)n2C)n(C)c1=O [8-(3-Chlorostyryl)caffeine]
HCC1569 [1]
  cell number: 106
TDF [2]
  cell number: 94.1
TDF [3]
  H1.0 immunofluorescence intensity: 100 (inactive)
HCC1569 [4]
  H1.0 immunofluorescence intensity: 99.1 (inactive)

## CN1CCN(C2=Nc3ccccc3Sc3ccc(Cl)cc32)CC1 [Clothiapine]
HCC1569 [1]
  cell number: 103
TDF [2]
  cell number: 88.9
TDF [3]
  H1.0 immunofluorescence intensity: 94 (inactive)
HCC1569 [4]
  H1.0 immunofluorescence intensity: 110 (inactive)

## CC(=O)O/N=C1\C(=O)N(Cc2cc(Cl)ccc2Cl)c2ccc(Cl)cc21
HCC1569 [1]
  cell number: 99.5
TDF [2]
  cell number: 107
TDF [3]
  H1.0 immunofluorescence intensity: 97.2 (inactive)
HCC1569 [4]
  H1.0 immunofluorescence intensity: 99.5 (inactive)

## COc1ccc(C(C)=O)c(O)c1 [Paeonol]
HCC1569 [1]
  cell number: 99
TDF [2]
  cell number: 102
TDF [3]
  H1.0 immunofluorescence intensity: 92.9 (inactive)
HCC1569 [4]
  H1.0 immunofluorescence intensity: 101 (inactive)

## OCC1OC(n2cnc3c(NC4CCCC4)ncnc32)C(O)C1O (centres undefined) [N6-Cyclopentyladenosine]
HCC1569 [1]
  cell number: 99.8
TDF [2]
  cell number: 104
TDF [3]
  H1.0 immunofluorescence intensity: 93.5 (inactive)
HCC1569 [4]
  H1.0 immunofluorescence intensity: 97.7 (inactive)

## CCCCS(=N)(=O)CCC(N)C(=O)O (centres undefined) [Buthionine sulfoximine]
HCC1569 [1]
  cell number: 95.9
TDF [2]
  cell number: 116
TDF [3]
  H1.0 immunofluorescence intensity: 89.1 (inactive)
HCC1569 [4]
  H1.0 immunofluorescence intensity: 92.6 (inactive)

## CN(C)CCCN1c2ccccc2CCc2ccc(Cl)cc21.Cl [Clomipramine hydrochloride]
HCC1569 [1]
  cell number: 89.6
TDF [2]
  cell number: 102
TDF [3]
  H1.0 immunofluorescence intensity: 107 (inactive)
HCC1569 [4]
  H1.0 immunofluorescence intensity: 122 (inactive)

## S=C([S-])OC1CC2CC1C1CCCC21.[K+] [D-609 potassium]
HCC1569 [1]
  cell number: 100
TDF [2]
  cell number: 104
TDF [3]
  H1.0 immunofluorescence intensity: 95.2 (inactive)
HCC1569 [4]
  H1.0 immunofluorescence intensity: 102 (inactive)

## CCC=CCC=CCC=CCC=CCC=CCCC(=O)OC(COCCCCCCCCCCCCCCCC)COP(=O)([O-])OCC[N+](C)(C)C (centres undefined)
HCC1569 [1]
  cell number: 105
TDF [2]
  cell number: 107
TDF [3]
  H1.0 immunofluorescence intensity: 94.3 (inactive)
HCC1569 [4]
  H1.0 immunofluorescence intensity: 99.4 (inactive)

## Cc1c(-c2cnccn2)ssc1=S [Oltipraz]
HCC1569 [1]
  cell number: 105
TDF [2]
  cell number: 101
TDF [3]
  H1.0 immunofluorescence intensity: 97.9 (inactive)
HCC1569 [4]
  H1.0 immunofluorescence intensity: 114 (inactive)

## CCN1CCc2nc(N)oc2CC1.Cl.Cl [B-HT 933 dihydrochloride]
HCC1569 [1]
  cell number: 99.5
TDF [2]
  cell number: 104
TDF [3]
  H1.0 immunofluorescence intensity: 97 (inactive)
HCC1569 [4]
  H1.0 immunofluorescence intensity: 87.2 (inactive)

Reference: the supplement of paper PMC7156485
